Several values for one entry are separate records, joined by “and”; a condition that tells them apart may be missing. Identical values can stand only once. Records with an inconclusive call do not appear. Where a structure was tested more than once in an assay, its records may differ in their call. Activity calls are given as the source filed them. Unless noted, calls come from the whole dose curve. Where a SMILES comes first, the peptide text is derived from it.

These results are taken from PubChem BioAssay (NCATS).

In assay [1] the target is Bile acid receptor (Homo sapiens) (UniProt Q96RI1). Put plainly: qHTS assay for small molecule antagonists of farnesoid X receptor signaling (AID 588526). For activity change, negative = inhibition: % is set by controls: 0 for no effect and ±100 for the full control effect. Note: potency is the fitted concentration of half-maximal effect. The procedure, abridged: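 Beta-lactamase reporter antagonist mode: HEK293T FXR-UAS-bla cells, titrated compound, CDCA stimulation, 16 h 37 C, CCF4 dye 2 h RT. Data normalized to CDCA 50 uM and DMSO; Hill-fit IC50.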
A general note: In qHTS, concentration-response curves come from the screen itself.

Assay [2] has the same target. Nature of the assay: qHTS assay for small molecule agonists of farnesoid X receptor signaling (AID 588527).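 For activation: 0% = vehicle basal and 100% = reference agonist.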 Note: potency is the fitted concentration of half-maximal effect. The conditions noted are these: HEK293T FXR-UAS-bla, beta-lactamase ratio, 16 h; activation: stronger effect = higher value. Put shortly:
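Agonist-mode beta-lactamase reporter in GeneBLAzer FXR-UAS-bla HEK293T cells, titration up to 92 uM, 16 h exposure at 37 C, CCF4 fluorescence. Response scaled to DMSO (0%) and 100 uM chenodeoxycholic acid (100%), then Hill-fitted for EC50 and efficacy.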

In assay [3] the target is Peroxisome proliferator-activated receptor gamma (Homo sapiens) (UniProt P37231). Nature of the assay: qHTS assay for small molecule agonists of peroxisome proliferator-activated receptor gamma signaling (AID 588536; active = well fitted curve in the direction sought with a large enough effect in the signal ratio, with a control signal flat, not every such curve was filed as active; the % refers to the signal ratio;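 note: 0% = DMSO basal wells and 100% = rosiglitazone at 2 µM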). Put shortly:
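This is an agonist-mode beta-lactamase reporter assay in HEK293 PPAR-gamma-UAS-bla cells with 1% charcoal/dextran FBS. Compound titrations ran 16 h at 37 C before CCF4 detection. EC50 and efficacy are Hill fits scaled to 2 uM rosiglitazone (100%) and DMSO basal.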

Assay [4] in a line: qHTS assay for small molecule agonists of retinoid X receptor alpha signaling (AID 588544). The settings on record: HEK293T RXRa-UAS-bla, beta-lactamase reporter, 18 h; 530 nm emission.
In assay [5] the target is Retinoic acid receptor RXR-alpha (Homo sapiens) (UniProt P19793). Put plainly: qHTS assay for small molecule antagonists of retinoid X receptor alpha signaling (AID 588546; active = well fitted inhibition curve with a large enough effect in the signal ratio, with a control signal flat, not every such curve was filed as active; the % refers to the signal ratio; note: potency is the fitted concentration of half-maximal effect;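 for max response: cells stimulated with 9-cis-retinoic acid as agonist; % is set by controls: 0 for no effect and ±100 for the full control effect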). The conditions noted are these: HEK293T RXRa-UAS-bla, beta-lactamase ratio, antagonist mode. The procedure, abridged:
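Beta-lactamase reporter inhibition, read as CCF4 fluorescence ratio (ex 405, em 460/530 nm) after 2 h at RT. HEK293T UAS-bla cells, 2500/well, were stimulated with 9-cis-RA at 500 or 100 nM final alongside test compound for 18 h at 37 C.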

A short description of assay [6]: qHTS assay to identify small molecules that stimulate interleukin-8 (IL-8) secretion (AID 651758; active = well fitted activation curve with a large enough effect in the signal ratio; the % refers to the signal ratio; note: potency is the fitted concentration of half-maximal effect; for activation: 0% is about no effect). Put shortly: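 Secreted IL-8 measured homogeneously by TR-FRET (two labelled anti-IL-8 antibodies, 1-3 h at room temperature) after a 16 h, 37 C compound treatment of THP-1 cells at 2000 cells/well.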
Assay [7] in a line: NFAT Signaling Pathway (AID 444; active = well fitted curve in either direction with a large enough effect, not every such curve was filed as active;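 note: carbachol stimulus at about its EC50 of 1 µM final; % is set by controls: 0 for no effect and ±100 for the full control effect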). The settings on record: Jurkat NFAT-bla M1, carbachol, beta-lactamase ratio, 5 h; at 17.2 µM (top of the series) unless noted. Put shortly: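 Read-out: CCF4 FRET ratio (460 nm/530 nm) after 1 h RT dye loading, used for %activity and AC50 from titration series. Cells: Jurkat NFAT-β-lactamase/M1 line, treated with compound plus 1 uM carbachol for 5 h, 37 °C.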

Assay [8] can be described thus: qHTS Assay for Identification of Small Molecule Agonists for Hypoxia Response Element Signaling Pathway (AID 914; active = well fitted activation curve with a large enough effect in the signal ratio, with a control signal flat, not every such curve was filed as active; the % refers to the signal ratio; note: % of control where 0% means no effect). The conditions noted are these: ME-180 (cervical carcinoma) HRE-bla reporter, beta-lactamase ratio, CoCl2, 17 h; activation: stronger effect = higher value. The procedure, abridged: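 AC50 values come from titration-series %Activity, taken as the 460/530nm ratio of CCF4 fluorescence (excitation 405nm). CellSensor HRE-bla ME-180 cells were treated 17 hours at 37 C with compound plus an EC50 level of CoCl2.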

Assay [9] has as its target Androgen receptor (Homo sapiens) (UniProt P10275). Nature of the assay: qHTS assay for small molecule antagonists of androgen receptor signaling (AID 588516; active = well fitted curve in the direction sought with a large enough effect in the signal ratio, with a control signal flat, not every such curve was filed as active; the % refers to the signal ratio; note: potency is the fitted concentration of half-maximal effect). The procedure, abridged:
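Cells were plated and incubated 5 h, compounds added in titration, then R1881 (10 nM final) as agonist. After 16 h at 37 C, CCF4 substrate was loaded for 2 h at room temperature and fluorescence measured.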

Assay [10] concerns the target Cytochrome P450 3A4 (Homo sapiens) (UniProt P08684). Nature of the assay: qHTS Assay for Activators of Cytochrome P450 3A4 (AID 885; active = well fitted activation curve with a large enough effect; note: nearly all actives have a fitted effect of over 65% in size). The procedure, abridged:
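Luminescent readout of luciferin formed from 25 uM Luciferin-PPXE (KM level) by 20 nM CYP3A4 in 200 mM KPO4, with 60 min NADPH-driven reaction at room temperature after 10 min compound exposure. Ketoconazole (57 uM) defined 100% inhibition.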

The target of assay [11] is Androgen receptor (Homo sapiens) (UniProt P10275). Put plainly: qHTS assay for small molecule agonists of androgen receptor signaling (AID 588515; active = well fitted curve in the direction sought with a large enough effect in the signal ratio, with a control signal flat; the % refers to the signal ratio; note: % is set by controls: 0 for no effect and ±100 for the full control effect). The settings on record: AR-UAS-bla HEK293, beta-lactamase ratio, agonist 16 h; stronger effect = higher value. The procedure, abridged:
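Stimulation of an AR-responsive β-lactamase reporter in GripTite HEK293 cells was measured after 16 h compound exposure at 37 °C, via CCF4 fluorescence after 2 h RT. EC50 from Hill fits, normalized to R1881 at 30 nM.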

The nature of assay [12]: qHTS assay for small molecule antagonists of peroxisome proliferator-activated receptor delta signaling (AID 588535; active = well fitted inhibition curve with a large enough effect in the signal ratio, with a control signal flat, not every such curve was filed as active; the % refers to the signal ratio;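 for max response: cells co-treated with a PPAR-delta agonist as stimulator during compound exposure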). The settings on record: HEK293T PPARd-UAS-bla, beta-lactamase FRET ratio, 18 h; 460 nm channel. Put shortly: (§1)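 Antagonist-mode qHTS using GeneBLAzer PPAR-delta-UAS-bla HEK293T cells; compound exposure 18 hrs at 37 C over a titration. Ratiometric CCF4 fluorescence at 460/530 nm; concentration-response points fitted to the Hill equation.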

The target in assay [13] is Peroxisome proliferator-activated receptor delta (Homo sapiens) (UniProt Q03181). Described as above. Put shortly:
as §1

Assay [14] has as its target Peroxisome proliferator-activated receptor gamma (Homo sapiens) (UniProt P37231). Put plainly: qHTS assay for small molecule antagonists of peroxisome proliferator-activated receptor gamma signaling (AID 588537; active = well fitted inhibition curve with a large enough effect in the signal ratio, with a control signal flat, not every such curve was filed as active; the % refers to the signal ratio; note: potency is the fitted concentration of half-maximal effect). The procedure, abridged:
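Cell-based beta-lactamase assay; GW9662 served as the antagonist control. Stimulation used rosiglitazone, final 50 nM, 16 h, 37 C.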

Sequence of Androgen receptor (Homo sapiens) (P10275 whole entry, looked up): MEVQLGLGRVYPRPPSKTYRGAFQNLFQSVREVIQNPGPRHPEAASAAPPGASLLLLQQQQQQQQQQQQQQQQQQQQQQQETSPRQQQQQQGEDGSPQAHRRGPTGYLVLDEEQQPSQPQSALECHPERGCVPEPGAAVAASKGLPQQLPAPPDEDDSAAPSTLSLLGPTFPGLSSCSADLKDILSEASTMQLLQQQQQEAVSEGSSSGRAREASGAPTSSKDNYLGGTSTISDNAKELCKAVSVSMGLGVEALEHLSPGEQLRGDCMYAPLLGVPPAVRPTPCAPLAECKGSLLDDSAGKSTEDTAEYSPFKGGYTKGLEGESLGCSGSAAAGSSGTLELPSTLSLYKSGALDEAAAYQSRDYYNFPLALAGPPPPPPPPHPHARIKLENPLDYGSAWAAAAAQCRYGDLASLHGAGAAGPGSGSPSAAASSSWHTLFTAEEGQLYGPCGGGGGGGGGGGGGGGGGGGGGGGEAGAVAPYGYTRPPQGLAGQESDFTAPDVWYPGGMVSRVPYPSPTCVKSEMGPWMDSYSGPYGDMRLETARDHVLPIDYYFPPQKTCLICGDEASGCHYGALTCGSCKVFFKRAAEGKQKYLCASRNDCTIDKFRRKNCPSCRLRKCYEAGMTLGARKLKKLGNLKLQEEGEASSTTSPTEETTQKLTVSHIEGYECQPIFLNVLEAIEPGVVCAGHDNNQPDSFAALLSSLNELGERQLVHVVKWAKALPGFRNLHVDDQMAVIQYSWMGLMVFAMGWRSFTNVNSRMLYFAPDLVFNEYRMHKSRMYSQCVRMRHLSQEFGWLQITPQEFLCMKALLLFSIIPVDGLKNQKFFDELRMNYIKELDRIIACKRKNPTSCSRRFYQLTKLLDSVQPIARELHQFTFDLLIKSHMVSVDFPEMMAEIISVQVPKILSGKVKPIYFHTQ
Sequence of Cytochrome P450 3A4 (Homo sapiens) (P08684 whole entry, looked up): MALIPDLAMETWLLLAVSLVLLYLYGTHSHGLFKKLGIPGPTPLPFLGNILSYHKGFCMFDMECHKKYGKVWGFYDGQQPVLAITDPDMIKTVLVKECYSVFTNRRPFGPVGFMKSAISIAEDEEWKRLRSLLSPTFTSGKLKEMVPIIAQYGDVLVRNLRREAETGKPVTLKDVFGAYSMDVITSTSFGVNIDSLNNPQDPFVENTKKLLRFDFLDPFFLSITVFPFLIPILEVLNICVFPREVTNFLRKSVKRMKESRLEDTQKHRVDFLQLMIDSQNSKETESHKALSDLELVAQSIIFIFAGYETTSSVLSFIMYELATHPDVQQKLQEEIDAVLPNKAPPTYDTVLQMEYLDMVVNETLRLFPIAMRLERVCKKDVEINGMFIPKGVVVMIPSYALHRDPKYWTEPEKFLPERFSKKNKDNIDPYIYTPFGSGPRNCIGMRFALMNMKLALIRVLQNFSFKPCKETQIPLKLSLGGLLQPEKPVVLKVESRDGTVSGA
Sequence of Bile acid receptor (Homo sapiens) (Q96RI1 whole entry, looked up): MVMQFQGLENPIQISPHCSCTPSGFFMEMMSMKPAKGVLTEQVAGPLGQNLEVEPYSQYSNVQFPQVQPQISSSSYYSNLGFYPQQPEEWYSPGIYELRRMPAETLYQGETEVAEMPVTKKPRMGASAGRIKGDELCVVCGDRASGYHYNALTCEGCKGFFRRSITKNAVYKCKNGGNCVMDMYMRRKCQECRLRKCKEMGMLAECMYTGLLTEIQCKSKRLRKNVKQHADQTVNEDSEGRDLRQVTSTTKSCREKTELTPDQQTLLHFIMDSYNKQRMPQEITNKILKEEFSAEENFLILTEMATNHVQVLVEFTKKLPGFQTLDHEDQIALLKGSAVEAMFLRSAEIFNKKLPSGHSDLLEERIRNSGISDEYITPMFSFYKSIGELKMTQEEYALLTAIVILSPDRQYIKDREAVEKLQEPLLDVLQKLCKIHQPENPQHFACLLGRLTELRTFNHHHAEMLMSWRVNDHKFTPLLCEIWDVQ
Sequence of Retinoic acid receptor RXR-alpha (Homo sapiens) (P19793 whole entry, looked up): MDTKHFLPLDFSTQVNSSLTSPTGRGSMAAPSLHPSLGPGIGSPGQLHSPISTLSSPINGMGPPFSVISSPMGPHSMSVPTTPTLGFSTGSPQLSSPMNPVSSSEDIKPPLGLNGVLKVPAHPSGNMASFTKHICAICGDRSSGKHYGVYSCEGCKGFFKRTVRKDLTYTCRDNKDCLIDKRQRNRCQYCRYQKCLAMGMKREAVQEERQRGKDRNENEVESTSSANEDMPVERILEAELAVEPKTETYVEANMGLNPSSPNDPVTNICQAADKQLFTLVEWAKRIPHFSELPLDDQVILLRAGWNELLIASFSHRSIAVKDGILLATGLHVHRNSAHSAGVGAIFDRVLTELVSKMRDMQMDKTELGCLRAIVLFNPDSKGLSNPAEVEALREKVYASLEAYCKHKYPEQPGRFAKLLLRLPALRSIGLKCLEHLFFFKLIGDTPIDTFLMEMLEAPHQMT
Sequence of Peroxisome proliferator-activated receptor gamma (Homo sapiens) (P37231 whole entry, looked up): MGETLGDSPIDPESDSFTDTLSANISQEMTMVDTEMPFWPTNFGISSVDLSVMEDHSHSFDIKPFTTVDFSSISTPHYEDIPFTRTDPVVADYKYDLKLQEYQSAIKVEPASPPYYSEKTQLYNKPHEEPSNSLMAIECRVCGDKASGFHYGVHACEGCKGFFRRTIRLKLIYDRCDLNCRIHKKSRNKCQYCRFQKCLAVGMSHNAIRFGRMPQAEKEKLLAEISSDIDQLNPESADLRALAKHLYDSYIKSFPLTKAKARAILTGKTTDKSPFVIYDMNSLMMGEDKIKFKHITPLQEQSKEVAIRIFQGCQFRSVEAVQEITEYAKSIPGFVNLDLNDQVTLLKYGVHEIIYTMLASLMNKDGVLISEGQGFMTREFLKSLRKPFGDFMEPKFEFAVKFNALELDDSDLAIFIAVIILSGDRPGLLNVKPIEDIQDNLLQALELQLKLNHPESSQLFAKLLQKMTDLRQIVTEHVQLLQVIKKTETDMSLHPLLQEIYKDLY
Sequence of Peroxisome proliferator-activated receptor delta (Homo sapiens) (Q03181 whole entry, looked up): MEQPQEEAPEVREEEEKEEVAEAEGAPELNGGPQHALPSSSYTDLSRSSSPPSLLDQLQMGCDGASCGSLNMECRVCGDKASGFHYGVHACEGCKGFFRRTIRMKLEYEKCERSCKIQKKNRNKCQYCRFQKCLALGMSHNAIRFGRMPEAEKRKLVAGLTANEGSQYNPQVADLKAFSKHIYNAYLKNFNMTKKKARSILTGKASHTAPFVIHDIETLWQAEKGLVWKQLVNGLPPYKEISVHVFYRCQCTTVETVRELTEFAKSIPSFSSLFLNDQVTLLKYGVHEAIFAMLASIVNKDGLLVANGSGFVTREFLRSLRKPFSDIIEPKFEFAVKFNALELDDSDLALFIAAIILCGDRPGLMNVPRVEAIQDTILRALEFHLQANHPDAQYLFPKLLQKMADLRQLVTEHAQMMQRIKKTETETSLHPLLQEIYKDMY

With `OC(c1ccc(Cl)cc1)(c1ccc(Cl)cc1)C(Cl)(Cl)Cl`, the Potency result in assay [1], in assay [3] and in assay [6] was “inactive” throughout. Further, in assay [2], the activation is 3.21% (inactive) and 2.17% (inactive). In addition, the max response in assay [4] is -15%; in assay [5] it was 3.94% (inactive).

As for `[CH3][Hg][Cl]`, in assay [5], the Potency was 2.24 µM (active).

Consider `c1ccc2cc3c(cc2c1)-c1cccc2cccc-3c12`, for which, in assay [2], the Potency is 3.16 µM (active). Further, the max response in [4] amounted to 21%.

With `CC(C)C[C@H](NC(=O)[C@@H]1CCCN1C(=O)[C@@H](N)Cc1ccc(O)cc1)C(=O)NCC(N)=O` (H-YPLG-NH2), in assay [7], the activity change, negative = inhibition was 14.8% (inactive). Further, the activation in [8] was -10.4% (inactive).

In the case of `Oc1c(Br)c(Br)c(Br)c(Br)c1Br`, the Potency result in assay [9] is “inactive”. In addition, the Potency in assay [1] was 28.2 µM (active).

As for `[Cd+2].[Cl-].[Cl-]`, the Potency result in assay [10] was “inactive”.

In the case of `N#CC(Cl)Cl`, the Potency result in assay [10] and in assay [9] was “inactive” in each case. Moreover, the activation in [11] was 16.6% (inactive). The max response in assay [4] was 17.1%; in assay [5], 0.201% (inactive).

Consider `OC(Cc1ccccc1)(c1ccccc1)C1CN2CCC1CC2` (stereo unspecified), for which the activity change, negative = inhibition in assay [7] is -83.4% (active). Moreover, the activation in [8] was 10.8% (inactive).

As for `COCC(C)OC(=O)c1c(N)n(Cc2ccco2)c2nc3ccccc3nc12` (stereo unspecified), the activity change, negative = inhibition in assay [7] was 10.7% (inactive).

For the molecule `C(=NC1CCCCC1)=NC1CCCCC1`, the Potency entry in assay [1] is “inactive”. In assay [6], the Potency was 53.1 µM (active).

For the molecule `COP(=O)(OC)O/C(=C\Cl)c1cc(Cl)c(Cl)cc1Cl`, the activation in assay [11] was -13% (inactive). Further, in [6], the Potency entry is “inactive”.

As for `FC(F)(F)c1ccc(Cl)cc1`, the Potency entry in assay [1], in assay [13], in assay [3] and in assay [14] was “inactive” throughout. In addition, in assay [2], the activation is 3.21% (inactive) and 2.89% (inactive). Also, the max response in [12] was -2.48% and -14.3%; in assay [5] it was -8.02% (inactive).

Turning to `O=C(Nc1ccncc1)c1c(O)c2ccccc2n(Cc2ccccc2)c1=O`, the activity change, negative = inhibition in assay [7] was 22.9% (inactive).

Turning to `ClC1=C(Cl)C2(Cl)C3C(Cl)C(Cl)CC3C1(Cl)C2(Cl)Cl` (stereo unspecified), the Potency entry in assay [10] was “inactive”. In addition, the activation in assay [11] is -9.52% (inactive). Besides, the Potency in [6] was 42.2 µM (active).

As for `N#CSCSC#N`, in assay [2], the activation was 17.3% (inactive). Moreover, in assay [14], the Potency was 35.5 µM (active).

Turning to `O=[N+]([O-])c1cc(C(F)(F)F)cc([N+](=O)[O-])c1Cl`, the Potency result in assay [1], in [13], in [3] and in [6] was “inactive” in each case. In assay [2], the activation was -1.74% (inactive). Also, the max response in [12] came to 32.3%; in [4], 2.71%.

As to `O=C1C2(Cl)C3(Cl)C4(Cl)C(Cl)(Cl)C5(Cl)C3(Cl)C1(Cl)C5(Cl)C24Cl` (stereo unspecified), the Potency entry in [10] is “inactive”. The activation in assay [11] is 0.62% (inactive); in assay [2], 1.21% (inactive) and 8.36% (inactive). In addition, the Potency in assay [9] is 44.7 µM (active) and inactive; in assay [14], 44.7 µM (active) and inactive.
